TIM10 inh – growth inhibitors of isogenic TIM10 control yeast, primary screen, counter-screen for tim10-1 yeast inhibitor project, luminescence, uHTS; AID 463195, 2010; S. cerevisiae TIM10 strain growth, BacTiter-Glo luminescence, 24 h; inhibition, % at 10 µM; actives 1.4% (n = 330,000);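 active = inhibition of 40% or more at the single tested concentration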;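 note: wild-type TIM10 isogenic control strain grown at permissive 25 °C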
Mot1-301 SUMO – yeast Mot1-301 growth rescue at high temperature, primary screen, SUMOylation pathway inhibitor project, S. cerevisiae, ATP luminescence, 38.5C; S. cerevisiae Mot1-301 growth rescue; percent above DMSO median, 100 means doubled; growth rescue, % at 18.8 µM; actives 1% (n = 320,000);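 active = every valid replicate shows activation above 250% relative to neutral control wells; inactive = the rest, any valid replicate at or below 250%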;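 note: OY570 slx delta 5 strain wells were the positive control but not used for scaling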
PfHsp90 yeast 2 – growth inhibition of PfHsp90-expressing yeast, primary screen, antimalarial PfHsp90 inhibitor project, S. cerevisiae, BacTiter-Glo luminescence, single point, set 2; BacTiter-Glo ATP, 48 h; yeast lacking PDR1 and PDR3 efflux regulators; inhibition, % at 9.4 µM; actives 0.32% (n = 310,000); AID 504621, 2011;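 active = every replicate shows inhibition above about 80%, whatever the replicate mean, limit read from the data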;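 note: 0% = DMSO neutral controls and 100% = 20 µM radicicol positive controls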
tim23-1 inh – growth inhibitors of tim23-1 mutant yeast, primary screen, luminescence, uHTS; actives 1.3% (n = 330,000); AID 463212, 2010; inhibition, % at 20 µM; S. cerevisiae tim23-1 growth, BacTiter-Glo luminescence, 24 h;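 active = growth inhibition of the mutant yeast at or above 50%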;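 note: temperature-sensitive mutant grown at 25 °C; plate controls were DMSO-treated mutant yeast for no effect and medium wells lacking yeast for full effect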
tim10-1 inh – growth inhibitors of tim10-1 mutant yeast, primary screen, luminescence, uHTS | S. cerevisiae tim10-1 ts strain growth, BacTiter-Glo, 24 h | inhibition, % at 20 µM | actives 2.2% (n = 330,000);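 active = inhibition of at least 40%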;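 note: mutant grown at 25 °C; 0% = DMSO wells with yeast and 100% = wells holding no yeast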
Mot1 SUMO dose – growth restoration of Mot1-301 yeast on galactose, dose response, SUMO pathway inhibitor project, whole organism, S. cerevisiae, ATP luminescence, cherry-picked samples | AID 493004, 2010 | 2,300 tested, under 10 active | S. cerevisiae Mot1-301 galactose growth, 24 h; -100 = growth of slx-deleted rescue strain | shares compounds with Mot1-301 SUMO | growth activity, percent, % at 42 µM;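 active = Signal drops as the depositor expects, and the fitted half-maximal dose is no more than ten times the top valid tested dose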;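 note: more negative values mean stronger growth rescue toward the control strain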
Active calls of the source: *; . = no result shown; + = active, no number. An excerpt weighted towards active compounds, which were near 4.4% of everything screened.

SMILES | TIM10 inh | Mot1-301 SUMO | PfHsp90 yeast 2 | tim23-1 inh | tim10-1 inh | Mot1 SUMO dose
Cc1cc(C)c(OCC(=O)NCC(C)(C)N2CCOCC2)c(C)c1 | 12 | 18 | . | -9 | 0 | .
CC(C)(C)Nc1nc(Cl)nc(Nc2ccccc2)n1 | 1 | -9 | -36 | 48 | -5 | .
CN(Cc1cccnc1)Cc1cn[nH]c1-c1ccc(-c2ccccc2)cc1 | -24 | 791* | -34 | 22 | -1 | 0
CCOC(=O)c1oc2c(c1C)C(=O)CCC2 | 13 | 934* | 3 | -7 | 4 | 0
CCC(C)c1ccc(S(=O)(=O)N2CCN(C(=O)COc3ccc4c(C)cc(=O)oc4c3)CC2)cc1 (centres undefined) | 9 | 524* | -18 | 14 | 30 | 0
CN(C)c1ccc(/C=N/NC(=O)CCCO)cc1 | 10 | -9 | 13 | 8 | -8 | .
Cc1noc(C)c1C(=O)N(CC(=O)Nc1ccccc1Br)Cc1ccco1 | 3 | 3 | 10 | 18 | 3 | .
CCN(C(=O)c1ccc2c(c1)OCO2)C12CC3CC(CC(C3)C1)C2 | 28 | 72 | -17 | 50 | 5 | .
CCOc1cc(/C=C2\NC(=O)NC2=O)ccc1OC(C)C(=O)O (centres undefined) | 2 | 514* | 0 | 14 | 18 | 1
CC(C)N(C(=S)Nc1cccc(S(=O)(=O)N(C)C)c1)c1ccccc1 | 10 | 454* | -22 | 5 | 6 | 1
COc1ccccc1/C=N/NC(=O)c1ccccc1Cl | -7 | -1 | -8 | 12 | 7 | .
O=C(c1ccco1)N1CCC(c2nc3ccccc3[nH]2)CC1 | 1 | -18 | . | 3 | 8 | .
CCOc1ccc(C(=O)N2CCN(c3cccc(Cl)c3)CC2)cc1 | 4 | 228 | 7 | 35 | 14 | .
CCN(C(=O)COC(=O)c1c(-c2ccccc2)noc1C)c1c(N)n(Cc2ccccc2)c(=O)[nH]c1=O | 15 | 413* | 5 | 5 | 9 | 0
O=C(CN1CCc2ccccc21)NN1CC(=O)N(c2ccc(Cl)cc2)CC1=O | 12 | 484* | -2 | -4 | 18 | -1
CC(=O)c1cccc(CN2CCCC(N3CCN(c4ccccc4F)CC3)C2)c1 (centres undefined) | 3 | 796* | -3 | 3 | -4 | 0
O=S(=O)(c1cccc(-c2nnco2)c1)N1CCCC1 | 0 | + | -11 | 4 | 14 | 0
O=C(O)c1ccc(N/N=C/c2c[nH]c3ccccc23)cc1 | -1 | -7 | -8 | 27 | 28 | .
COc1nnc(-c2ccc(N3CCOCC3)c(NC(C)=O)c2)c2ccccc12 | 6 | 341 | -10 | 20 | 22 | .
COc1ccc(/C=C/C(=O)N2CCC(C(N)=O)CC2)cc1S(=O)(=O)N1CCOCC1 | -10 | 714* | . | 20 | 2 | -1
COc1ccc(-c2c(C)nn3c(N4CCOCC4)cc(C)nc23)cc1OC | . | 8 | -12 | . | . | .
C[C@H](CO)N1C[C@H](C)[C@@H](CN(C)Cc2ccc(C(=O)O)cc2)Oc2c(NS(=O)(=O)c3ccc(F)cc3)cccc2C1=O | 0 | 2 | -8 | 5 | -7 | .
COc1ccccc1NS(=O)(=O)c1ccc2[nH]c(=S)oc2c1 | -7 | 1 | . | -9 | -15 | .
Cc1ccc(NS(=O)(=O)c2c(C)[nH]c(C)c2C(=O)N2CCCCC2)c(Cl)c1 | -2 | 477* | 10 | 2 | -2 | 0
CCCc1cc(=O)[nH]c(SCC(=O)NC2CCCc3ccccc32)n1 (centres undefined) | -12 | -5 | -12 | 3 | 4 | .
Cc1nc2ccc(S(=O)(=O)NC(CC(C)C)C(=O)O)cc2s1 (centres undefined) | 7 | + | 30 | 2 | 4 | 0
Cc1ccc(N(C(=O)CCl)C(C(=O)NC2CCCCC2)c2cccnc2)cc1C (centres undefined) | . | 369* | . | . | . | 0
